Data on 7 compounds can be found in PubChem BioAssay (EPA / NIEHS).

Test [1] has as its target Aryl hydrocarbon receptor (Homo sapiens) (UniProt P35869). In words: ATG_Ahr_CIS: Attagene CIS-FACTORIAL HepG2 Assay for human Aryl Hydrocarbon Receptor (Ahr) (AID 2282930; active means hit-call score of the fitted dose curve at least 0.9, where 1 is the maximum; inactive means score below 0.9). The conditions noted are these: HepG2 AhR cis-factorial reporter transcription; actives raise or lower the signal. In outline:
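Endogenous factor activity is tracked through cis-promoter reporter units transfected into HepG2 cells. Transcript levels at 24 h are read by fluorescent RT-PCR and capillary electrophoresis, with activity in either direction scored relative to DMSO.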

The nature of test [2]: ATG_M_19_TRANS: Attagene TRANS-FACTORIAL HepG2 Assay for M19 Transcription Factor (Internal Marker) (AID 2282974). The conditions noted are these: HepG2 Attagene TRANS-FACTORIAL M19 internal marker reporter. The gist of the method:
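Cells: human HepG2, transiently transfected with multiplexed reporter transcription units. Exposure: 24 h. Detection: RT-PCR of reporter mRNA with capillary electrophoresis. Analysis: gain-of-signal vs DMSO.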

A short description of test [3]: ATG_GAL4_TRANS: Attagene TRANS-FACTORIAL HepG2 Assay for GAL4 (Internal Marker) (AID 2282976). The conditions noted are these: HepG2 Attagene TRANS GAL4 internal marker reporter. In outline:
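Background-control readout: GAL4-UAS reporter transcript in transiently transfected HepG2 cells after 24 h compound exposure. Measured by RT-PCR, 6-FAM primer extension, HpaI digest and capillary electrophoresis; gain-of-signal fit versus DMSO.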

Test [4] addresses Oxysterols receptor LXR-alpha (Homo sapiens) (UniProt Q13133). Briefly: ATG_LXRa_TRANS: Attagene TRANS-FACTORIAL HepG2 Assay for human Liver X Receptor alpha (LXRa) (AID 2282980). The conditions noted are these: HepG2 Attagene TRANS reporter, LXRa transactivation. In outline: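 HepG2 cells transiently transfected with GAL4-UAS reporter units for chimeric NR-Gal4 proteins, exposed to chemicals for 24 h. Reporter mRNA quantified by RT-PCR and capillary electrophoresis; gain of signal fitted relative to DMSO.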

For test [5], the target named is Oxysterols receptor LXR-beta (Homo sapiens) (UniProt P55055). Briefly: ATG_LXRb_TRANS: Attagene TRANS-FACTORIAL HepG2 Assay for human Liver X Receptor beta (LXRb) (AID 2282981). The conditions noted are these: HepG2 Attagene TRANS GAL4-LXRb reporter, mRNA. In outline: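 HepG2 cells transiently transfected with GAL4-UAS reporter units for chimeric NR-Gal4 proteins, dosed for 24 h. Reporter transcripts measured by RT-PCR and capillary electrophoresis; gain-of-signal fitting relative to DMSO.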
Sequence of Oxysterols receptor LXR-beta (Homo sapiens) (P55055 whole entry, looked up, the tested form may be a part): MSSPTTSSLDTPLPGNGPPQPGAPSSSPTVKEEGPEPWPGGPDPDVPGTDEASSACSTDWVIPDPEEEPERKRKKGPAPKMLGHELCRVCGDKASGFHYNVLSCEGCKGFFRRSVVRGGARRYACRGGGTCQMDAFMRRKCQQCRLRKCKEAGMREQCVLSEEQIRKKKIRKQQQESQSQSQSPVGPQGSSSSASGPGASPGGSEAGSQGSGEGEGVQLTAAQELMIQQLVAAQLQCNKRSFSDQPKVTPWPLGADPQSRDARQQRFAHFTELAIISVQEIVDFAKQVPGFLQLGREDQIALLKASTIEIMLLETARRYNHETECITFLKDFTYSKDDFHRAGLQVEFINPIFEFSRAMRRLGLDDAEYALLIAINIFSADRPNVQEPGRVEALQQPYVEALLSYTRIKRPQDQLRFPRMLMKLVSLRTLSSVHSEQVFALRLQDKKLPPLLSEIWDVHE

The target in test [6] is Nuclear receptor subfamily 4 group A member 2 (Homo sapiens) (UniProt P43354). In words: ATG_NURR1_TRANS: Attagene TRANS-FACTORIAL HepG2 Assay for human Nuclear Receptor Related Protein 1 (NURR1) (AID 2282985). The conditions noted are these: HepG2 Attagene TRANS reporter, mRNA readout. In outline: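 HepG2 cells transiently transfected with NURR1-Gal4 chimera and GAL4-UAS reporter units; after 24 hr compound exposure, reporter mRNA quantified by RT-PCR and capillary electrophoresis; gain of signal fitted against DMSO.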
Sequence of Nuclear receptor subfamily 4 group A member 2 (Homo sapiens) (P43354 whole entry, looked up, the tested form may be a part): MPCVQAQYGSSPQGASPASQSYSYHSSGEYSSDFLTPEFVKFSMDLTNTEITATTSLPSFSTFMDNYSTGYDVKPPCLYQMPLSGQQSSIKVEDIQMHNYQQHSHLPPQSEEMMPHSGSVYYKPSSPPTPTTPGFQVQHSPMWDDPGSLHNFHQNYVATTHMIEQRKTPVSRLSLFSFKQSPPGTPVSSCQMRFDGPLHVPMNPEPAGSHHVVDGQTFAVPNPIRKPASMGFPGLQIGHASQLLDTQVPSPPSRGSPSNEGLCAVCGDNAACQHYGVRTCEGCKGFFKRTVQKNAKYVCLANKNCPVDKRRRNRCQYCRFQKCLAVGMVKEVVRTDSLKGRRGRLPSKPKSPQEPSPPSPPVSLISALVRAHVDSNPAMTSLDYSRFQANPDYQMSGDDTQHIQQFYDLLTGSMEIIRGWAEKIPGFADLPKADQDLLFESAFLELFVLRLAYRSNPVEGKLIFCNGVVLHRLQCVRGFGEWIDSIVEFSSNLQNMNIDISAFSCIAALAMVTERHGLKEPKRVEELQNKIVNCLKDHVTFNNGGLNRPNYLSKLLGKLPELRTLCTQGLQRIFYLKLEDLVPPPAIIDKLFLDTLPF

For test [7], the target named is human RAR-related Orphan Receptor beta (RORb), RORB (gene 6096) (UniProt Q92753). In words: ATG_RORb_TRANS: Attagene TRANS-FACTORIAL HepG2 Assay for human RAR-related Orphan Receptor beta (RORb) (AID 2283010). The gist of the method: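 HepG2 cells transiently transfected with GAL4-UAS reporter units expressing chimeric NR-Gal4 protein; reporter mRNA measured 24 h after dosing by RT-PCR, 6-FAM labelling and capillary electrophoresis. Gain-of-signal fitted relative to DMSO baseline.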
Sequence of human RAR-related Orphan Receptor beta (RORb), RORB (gene 6096) (Q92753 whole entry, looked up, the tested form may be a part): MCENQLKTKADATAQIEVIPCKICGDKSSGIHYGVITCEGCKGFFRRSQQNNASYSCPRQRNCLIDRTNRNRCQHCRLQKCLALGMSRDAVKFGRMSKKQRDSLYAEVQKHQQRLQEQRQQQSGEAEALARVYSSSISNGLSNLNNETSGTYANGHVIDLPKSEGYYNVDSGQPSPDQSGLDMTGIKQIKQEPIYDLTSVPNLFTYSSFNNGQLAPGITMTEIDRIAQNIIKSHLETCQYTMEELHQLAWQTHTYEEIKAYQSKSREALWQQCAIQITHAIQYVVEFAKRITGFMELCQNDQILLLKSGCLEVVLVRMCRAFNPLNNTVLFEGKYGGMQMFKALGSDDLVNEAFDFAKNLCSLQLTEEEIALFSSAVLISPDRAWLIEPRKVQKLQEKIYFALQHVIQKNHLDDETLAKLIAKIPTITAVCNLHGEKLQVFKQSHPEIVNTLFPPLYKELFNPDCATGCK

Test [8] deals with human Thyroid Receptor alpha (THRa1), THRA (gene 7067) (UniProt P10827). In words: ATG_THRa1_TRANS: Attagene TRANS-FACTORIAL HepG2 Assay for human Thyroid Receptor alpha (THRa1) (AID 2283014). The gist of the method:
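HepG2 cells transiently transfected with chimeric NR-Gal4 and GAL4-UAS reporter units, dosed 24 h. Reporter mRNA quantified by RT-PCR, fluorescent labeling, HpaI digestion and capillary electrophoresis; gain-of-signal fit versus DMSO.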

The nature of test [9]: TOX21_p53_BLA_p4_viability: Viability Assessment in the Tox21 HCT-116 p53 Agonism Beta-lactamase Assay, Phase 4 (AID 2283597).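 Further: hits lower the luminescence signal meaning cytotoxicity.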 In outline:
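HCT-116 p53-bla cells, 4000/well, dosed after 5 h attachment and incubated 16 h at 37 °C, 5% CO2. Viability from CellTiter-Glo ATP luminescence after 30 min at room temperature, taken after the beta-lactamase read; loss of signal indicates cytotoxicity.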

The target in test [10] is Nuclear receptor subfamily 1 group I member 3 (Homo sapiens) (UniProt Q14994). Briefly: ATG_CAR_TRANS: Attagene TRANS-FACTORIAL HepG2 Assay for human Constitutive Androstane Receptor (CAR) (AID 2282969).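 Further: activators raise reporter mRNA above DMSO so AC50 marks induction.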 The conditions noted are these: HepG2 Attagene TRANS-FACTORIAL CAR reporter. The gist of the method:
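HepG2 cells transiently transfected with GAL4-UAS reporter units; TRANS format reads activity of exogenous chimeric NR-Gal4 protein. After 24 h dosing, reporter mRNA quantified by RT-PCR, 6-FAM labelling and capillary electrophoresis; gain of signal fitted against DMSO.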

The target in test [11] is human Peroxisome Proliferator-activated Receptor delta (PPARd), PPARD (gene 5467) (UniProt Q03181). Briefly: ATG_PPARd_TRANS: Attagene TRANS-FACTORIAL HepG2 Assay for human Peroxisome Proliferator-activated Receptor delta (PPARd) (AID 2283002). The gist of the method: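 Fluorescence from capillary electrophoresis of labelled RT-PCR reporter fragments gives the signal; DMSO sets baseline. Cells: HepG2 transiently carrying GAL4-UAS reporter units plus chimeric nuclear receptor-Gal4 proteins, exposed to chemicals for 24 h.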
Sequence of human Peroxisome Proliferator-activated Receptor delta (PPARd), PPARD (gene 5467) (Q03181 whole entry, looked up, the tested form may be a part): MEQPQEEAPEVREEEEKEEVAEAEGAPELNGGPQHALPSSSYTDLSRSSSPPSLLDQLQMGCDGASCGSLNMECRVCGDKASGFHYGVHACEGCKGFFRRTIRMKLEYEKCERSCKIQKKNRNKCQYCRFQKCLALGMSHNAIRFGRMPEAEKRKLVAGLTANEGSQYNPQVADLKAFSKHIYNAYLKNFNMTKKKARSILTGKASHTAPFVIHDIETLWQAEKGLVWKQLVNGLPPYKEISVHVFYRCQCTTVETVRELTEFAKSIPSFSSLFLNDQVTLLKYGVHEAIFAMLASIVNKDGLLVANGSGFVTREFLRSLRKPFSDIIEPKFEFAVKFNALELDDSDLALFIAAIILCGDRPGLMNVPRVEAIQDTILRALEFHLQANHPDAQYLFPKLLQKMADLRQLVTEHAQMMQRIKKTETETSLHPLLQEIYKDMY

Test [12] concerns the target human RAR-related Orphan Receptor gamma (RORg), RORC (gene 6097) (UniProt P51449). In words: ATG_RORg_TRANS: Attagene TRANS-FACTORIAL HepG2 Assay for human RAR-related Orphan Receptor gamma (RORg) (AID 2283011). The gist of the method: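 HepG2 cells transiently transfected with GAL4-UAS reporter units and chimeric RORg-Gal4 construct; after 24 h chemical exposure, reporter mRNA measured by RT-PCR with fluorescent capillary electrophoresis, gain of signal fitted against DMSO.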

For test [13], the target named is Retinoic acid receptor alpha (Homo sapiens) (UniProt P10276). Briefly: ATG_DR5_RAR_CIS: Attagene CIS-FACTORIAL HepG2 Assay for human Retinoic Acid Receptor Alpha (RARE), DR5 submotif (AID 2282934; active means hit-call score of the fitted dose curve at least 0.9, where 1 is the maximum; inactive means score below 0.9). The conditions noted are these: HepG2 Attagene cis-factorial RARE DR5 reporter, mRNA; actives raise or lower the signal. The gist of the method:
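After 24 h of chemical exposure, transiently transfected HepG2 cells were lysed for total RNA; the DR5-regulated reporter transcript was quantified via RT-PCR and capillary electrophoresis, with activity fitted bidirectionally against DMSO.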

The target of test [14] is Peroxisome proliferator-activated receptor gamma (Homo sapiens) (UniProt P37231). Briefly: ATG_PPARg_TRANS: Attagene TRANS-FACTORIAL HepG2 Assay for human Peroxisome Proliferator-activated Receptor-gamma (PPARg) (AID 2283007). The gist of the method:
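A TRANS-format multiplexed reporter assay measures activity of an exogenous chimeric NR-Gal4 protein in HepG2 cells. After 24 h of chemical exposure, reporter transcripts are amplified, fluorescently labelled and sized by capillary electrophoresis, with gain of signal scored against DMSO.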

Test [15] is described as follows: ACEA_ER_AUC_viability: ACEA Biosciences xCELLigence Real-Time Cell Analysis on Estrogen Receptor Agonism for Viability (AID 2283782).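 Further: continuous compound exposure with impedance area under curve over 80 h; hit means loss of impedance signal meaning reduced cell growth or viability.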 In outline:
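T47D cells preconditioned in phenol red-free RPMI with charcoal-stripped FBS, then dosed with 8-point 1:4 series from 100 uM (up to 0.5% DMSO). Impedance monitored up to ~80 h; area-under-curve loss versus DMSO taken as viability.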

The target in test [16] is Estrogen-related receptor gamma (Homo sapiens) (UniProt P62508). In words: ATG_ERRg_TRANS: Attagene TRANS-FACTORIAL HepG2 Assay for human Estrogen-Related Receptor gamma (ERRg) (AID 2282977).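 Further: hits increase reporter signal over DMSO so potencies reflect activators.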 The conditions noted are these: HepG2 Attagene TRANS reporter, ERRg transactivation. The gist of the method:
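HepG2 cells transiently transfected with multiplexed GAL4-UAS reporter units driven by chimeric NR-Gal4 proteins; 24 h exposure. Reporter mRNA quantified by RT-PCR, fluorescent labelling, HpaI digestion and capillary electrophoresis; gain of signal vs DMSO.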

Test [17] can be described thus: CCTE_Harrill_HTTr_Viability_MCF7: CCTE's 6-hour Cell Viability Assessment for the High-Throughput Transcriptomics (HTTr) Platform, in MCF-7 cells cultured in DMEM + 10% fetal bovine serum, Harrill Lab (AID 2284010; active means hit-call score of the fitted dose curve at least 0.9, where 1 is the maximum; inactive means score below 0.9). In outline: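 MCF-7 cells in DMEM + 10% FBS, 384-well, exposed 6 h to an eight-point dilution series. Membrane integrity scored by high-content imaging of propidium iodide exclusion; bidirectional fit versus DMSO.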

Test [18] is described as follows: CCTE_Harrill_HTTr_Apoptosis_MCF7: CCTE's 6-hour Apoptosis Assessment for the High-Throughput Transcriptomics (HTTr) Platform, in MCF-7 cells cultured in DMEM + 10% fetal bovine serum, Harrill Lab (AID 2284011; active means hit-call score of the fitted dose curve at least 0.9, where 1 is the maximum; inactive means score below 0.9). In outline:
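MCF-7 cells in DMEM + 10% FBS exposed 6 h to chemicals over an eight-point dilution series. Caspase-3/7 activation imaged by high-content CellEvent Green staining; fitted bidirectionally versus DMSO.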

The nature of test [19]: ATG_M_32_TRANS: Attagene TRANS-FACTORIAL HepG2 Assay for M32 Transcription Factor (Internal Marker) (AID 2282984). The conditions noted are these: HepG2 Attagene TRANS M32 internal marker reporter. In outline: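 HepG2 cells transiently transfected with GAL4-UAS reporter units, dosed for 24 hours. Reporter mRNA quantified by RT-PCR, 6-FAM labelling, HpaI digestion and capillary electrophoresis; internal-marker signal fitted upward relative to DMSO.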

Test [20] deals with Retinoic acid receptor RXR-alpha (Homo sapiens) (UniProt P19793). In words: ATG_RXRa_TRANS: Attagene TRANS-FACTORIAL HepG2 Assay for human Retinoid X Receptor alpha (RXRa) (AID 2283012). In outline: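 HepG2 cells transiently transfected with GAL4-UAS reporter units and chimeric RXRa-Gal4 protein, treated 24 h. Reporter mRNA measured by RT-PCR, fluorescent labelling, HpaI digestion and capillary electrophoresis. Induction fitted against DMSO.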

In general, AC50 refers to the concentration giving half of the maximal activity seen.

SMILES strings stand for the structures. Results filed as inconclusive are left out. More than one record can exist for a structure, and the calls need not agree. Calls of active or inactive are those of the source. How the source made its calls, unless noted: active means hit-call score of the fitted dose curve at least 0.9, where 1 is the maximum; inconclusive means response in the unintended direction; inactive means score below 0.9.

Sequence of Peroxisome proliferator-activated receptor gamma (Homo sapiens) (P37231 whole entry, looked up, the tested form may be a part): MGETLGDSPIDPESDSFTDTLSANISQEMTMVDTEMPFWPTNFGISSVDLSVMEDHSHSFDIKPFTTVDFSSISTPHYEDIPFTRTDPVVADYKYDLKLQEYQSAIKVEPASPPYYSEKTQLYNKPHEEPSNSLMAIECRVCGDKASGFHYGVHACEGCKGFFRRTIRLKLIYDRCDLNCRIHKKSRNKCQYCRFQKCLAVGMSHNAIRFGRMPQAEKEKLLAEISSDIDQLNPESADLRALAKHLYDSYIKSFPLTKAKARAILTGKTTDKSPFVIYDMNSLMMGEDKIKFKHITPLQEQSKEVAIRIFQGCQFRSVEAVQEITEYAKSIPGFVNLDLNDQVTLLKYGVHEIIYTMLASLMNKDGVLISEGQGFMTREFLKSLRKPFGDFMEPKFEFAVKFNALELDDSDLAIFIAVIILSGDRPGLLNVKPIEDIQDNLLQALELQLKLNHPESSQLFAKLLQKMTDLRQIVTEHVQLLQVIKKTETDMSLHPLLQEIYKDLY
Sequence of human RAR-related Orphan Receptor gamma (RORg), RORC (gene 6097) (P51449 whole entry, looked up, the tested form may be a part): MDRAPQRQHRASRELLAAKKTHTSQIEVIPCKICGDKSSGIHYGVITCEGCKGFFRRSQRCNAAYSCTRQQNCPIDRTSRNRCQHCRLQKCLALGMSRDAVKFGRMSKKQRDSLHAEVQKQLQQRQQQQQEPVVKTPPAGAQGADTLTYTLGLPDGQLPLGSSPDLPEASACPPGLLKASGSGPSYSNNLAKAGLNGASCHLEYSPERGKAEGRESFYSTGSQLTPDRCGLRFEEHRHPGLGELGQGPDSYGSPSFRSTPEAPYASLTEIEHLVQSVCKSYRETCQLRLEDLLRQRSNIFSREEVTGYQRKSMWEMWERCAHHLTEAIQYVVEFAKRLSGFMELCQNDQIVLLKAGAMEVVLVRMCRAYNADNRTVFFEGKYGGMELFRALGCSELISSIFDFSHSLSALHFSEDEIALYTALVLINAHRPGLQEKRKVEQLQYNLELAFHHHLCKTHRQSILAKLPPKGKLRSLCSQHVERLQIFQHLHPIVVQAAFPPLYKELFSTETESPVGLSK
Sequence of Aryl hydrocarbon receptor (Homo sapiens) (P35869 whole entry, looked up): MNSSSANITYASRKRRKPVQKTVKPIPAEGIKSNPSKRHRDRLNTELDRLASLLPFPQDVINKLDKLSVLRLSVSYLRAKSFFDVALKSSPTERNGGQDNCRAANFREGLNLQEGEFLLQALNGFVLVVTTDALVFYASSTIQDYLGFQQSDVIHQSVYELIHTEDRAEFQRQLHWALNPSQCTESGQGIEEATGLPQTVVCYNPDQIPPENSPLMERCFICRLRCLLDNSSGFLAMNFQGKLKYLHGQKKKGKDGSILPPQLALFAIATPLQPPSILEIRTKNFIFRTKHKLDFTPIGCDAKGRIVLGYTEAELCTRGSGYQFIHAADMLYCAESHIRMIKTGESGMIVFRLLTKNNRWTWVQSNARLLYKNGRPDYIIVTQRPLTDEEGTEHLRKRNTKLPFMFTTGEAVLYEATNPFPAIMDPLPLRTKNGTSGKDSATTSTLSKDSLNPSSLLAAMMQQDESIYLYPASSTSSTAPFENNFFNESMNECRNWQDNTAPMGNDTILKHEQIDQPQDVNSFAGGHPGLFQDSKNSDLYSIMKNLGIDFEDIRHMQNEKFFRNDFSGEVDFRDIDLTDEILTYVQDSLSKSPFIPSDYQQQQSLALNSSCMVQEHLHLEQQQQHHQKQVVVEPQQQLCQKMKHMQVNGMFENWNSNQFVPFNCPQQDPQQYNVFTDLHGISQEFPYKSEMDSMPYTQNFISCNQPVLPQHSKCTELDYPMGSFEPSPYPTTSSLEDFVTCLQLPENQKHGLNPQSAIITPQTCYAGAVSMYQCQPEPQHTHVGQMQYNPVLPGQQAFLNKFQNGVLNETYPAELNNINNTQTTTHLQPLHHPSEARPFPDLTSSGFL
Sequence of human Thyroid Receptor alpha (THRa1), THRA (gene 7067) (P10827 whole entry, looked up, the tested form may be a part): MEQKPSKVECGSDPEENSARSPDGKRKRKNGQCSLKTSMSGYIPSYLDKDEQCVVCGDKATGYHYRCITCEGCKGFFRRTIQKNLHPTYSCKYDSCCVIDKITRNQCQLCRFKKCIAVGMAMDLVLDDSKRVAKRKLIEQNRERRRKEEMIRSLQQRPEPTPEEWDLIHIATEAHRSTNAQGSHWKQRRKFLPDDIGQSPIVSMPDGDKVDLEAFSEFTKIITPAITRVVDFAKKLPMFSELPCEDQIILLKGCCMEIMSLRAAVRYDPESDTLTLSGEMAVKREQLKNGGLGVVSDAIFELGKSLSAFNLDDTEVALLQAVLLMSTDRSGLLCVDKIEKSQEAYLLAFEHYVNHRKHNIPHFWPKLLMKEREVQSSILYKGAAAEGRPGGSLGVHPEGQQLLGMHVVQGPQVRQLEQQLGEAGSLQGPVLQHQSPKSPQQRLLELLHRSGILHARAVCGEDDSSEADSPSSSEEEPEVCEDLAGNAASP
Sequence of Oxysterols receptor LXR-alpha (Homo sapiens) (Q13133 whole entry, looked up, the tested form may be a part): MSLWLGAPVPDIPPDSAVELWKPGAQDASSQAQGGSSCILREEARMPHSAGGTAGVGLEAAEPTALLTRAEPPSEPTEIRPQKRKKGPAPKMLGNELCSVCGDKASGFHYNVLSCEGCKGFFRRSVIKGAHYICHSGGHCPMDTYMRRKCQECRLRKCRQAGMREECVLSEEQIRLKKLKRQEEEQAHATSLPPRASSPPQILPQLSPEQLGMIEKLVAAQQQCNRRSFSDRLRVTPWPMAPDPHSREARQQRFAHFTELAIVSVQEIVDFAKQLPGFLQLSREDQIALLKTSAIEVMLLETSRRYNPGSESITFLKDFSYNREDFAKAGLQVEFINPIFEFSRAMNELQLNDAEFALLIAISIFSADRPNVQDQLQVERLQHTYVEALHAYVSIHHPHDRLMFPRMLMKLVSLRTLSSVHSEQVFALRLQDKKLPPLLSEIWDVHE

In the case of `CC1=NN(c2cc(Cl)c(S(=O)(=O)O)cc2Cl)C(=O)C1N=Nc1ccc(S(=O)(=O)O)cc1` (stereo unspecified), the outcome in [1], in test [2], in test [3], in [4], in test [5] and in test [6] was inactive. Moreover, the compound was called inactive in test [7], in test [8] and in test [9].

On to `CC(C)(C)NC(=O)[C@@H]1CN(Cc2cccnc2)CCN1C[C@@H](O)C[C@@H](Cc1ccccc1)C(=O)N[C@H]1c2ccccc2C[C@H]1O`, for which the figures for the AC50 in test [1] and in test [9] were 57.2 µM (active) and 33.2 µM (active), respectively. The result in test [10], in [2], in test [4], in test [6], in test [11] and in test [12] was inactive. In addition, the compound was classed as inactive in [8] and in test [9].

Consider `CCCN[C@H]1CCc2nc(N)sc2C1`, for which the compound was called inactive in test [1], in [2], in test [4] and in test [9].

As for `C=C1CC[C@H]2C[C@@H]1C2(C)C`, the compound was classed as inactive in test [13], in test [3], in test [4], in test [6], in test [11] and in test [14]. Moreover, the outcome in test [12] and in [15] was inactive.

As for `CC1(C)S[C@@H]2[C@H](NC(=O)[C@H](N)c3ccccc3)C(=O)N2[C@H]1C(=O)O`, the compound was called inactive in [1], in [3], in test [4], in test [5], in test [6] and in test [14]. The call in [7], in [12], in [8] and in [9] was inactive.

On to `CN(C)CCCN1c2ccccc2CCc2ccc(Cl)cc21`, for which the result in test [1], in test [3], in [16], in [6], in test [14] and in test [8] was inactive. Also, in [9], the call was inactive. The AC50 in test [9] was 73.9 µM (active); in test [17], 66.7 µM (active); in test [18], 45.5 µM (active).

As for `Nc1ccc(S(=O)(=O)Nc2cnc3ccccc3n2)cc1`, the compound was classed as inactive in test [1], in test [4], in test [19], in [6], in test [14] and in test [20]. The compound was called inactive in [8], in test [15], in [17] and in [18].
